# SW480 rereplic: A quantitative high throughput screen for small molecules that induce DNA re-replication in SW480 colon adenocarcinoma cells; Potency, µM (titrated, usually from 46.1 µM), actives largely listed as activators; hit rate 1.8% among 340,000; SW480 DNA re-replication, Hoechst DNA content imaging, 48 h; further: nearly all actives have a fitted effect of over 55% in size
#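 Cells (250 per well) received 23 nL compound or DMSO by pin tool and were kept 48 hr at 37 C, 5% CO2. Nuclei were then stained with Hoechst for 40 min and scanned for DNA content.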
# KB-3-1 cytotox: qHTS assay for MDR1-selective chemotherapeutics: Primary screen using the parental adenocarcinoma cell KB-3-1; KB-3-1 viability, CellTiter-Glo ATP luminescence, 72 h; Potency, µM (highest dose often 46.1 µM), hits mostly cytotoxic; hit rate 1.4% among 400,000; AID 1347075, 2019; further: nearly all actives have a fitted effect of over 60% in size
#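 72 h, 37 °C compound treatment of KB-3-1 parental cells; CellTiter-Glo added, 10 min, luminescence read. Data corrected against DMSO-only plates and normalized before curve fitting.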
# HT1080NT lethal: qHTS for induction of synthetic lethality in tumor cells producing 2HG: qHTS for the HT-1080-NT fibrosarcoma cell line; HT-1080-NT fibrosarcoma viability, CellTiter-Glo ATP luminescence, 48 h; Potency, µM (series often up to 46.1 µM), usual class: cytotoxic; hit rate 1.6% among 360,000; AID 686970, 2013;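 further: NT is the 2HG producing partner of a matched IDH1 knockdown line; nearly all actives have a fitted effect of over 55% in size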
#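 Fibrosarcoma NT cells, 750 per well in 5% FBS RPMI, were exposed to compound for 48 hours. Viability: CellTiter-Glo luminescence.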
# MCF10A rereplic: A quantitative high throughput screen for small molecules that induce DNA re-replication in MCF 10a normal breast cells | MCF 10A DNA re-replication, Hoechst nuclear intensity, 48 h | Potency, µM (doses to about 46.1 µM), usual class: activators | hit rate 2.9% among 350,000 | AID 624296, 2012; further: nearly all actives have a fitted effect of over 50% in size
# HT1080 IDH1KD tx: qHTS for induction of synthetic lethality in tumor cells producing 2HG: qHTS for the HT-1080-IDH1KD cell line. HT-1080 IDH1 knockdown viability, ATP luminescence, 48 h. Potency, µM (doses to about 46.1 µM), usual class: cytotoxic. hit rate 2% among 360,000
#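 Cytotoxicity counter-line: IDH1KD HT-1080, 48 h, CellTiter-Glo. Curves classed by r2, magnitude and activity.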
# KB-V1 cytotox: qHTS assay for MDR1-selective chemotherapeutics: Primary screen using the drug-selected MDR subline cells KB-V1. KB-V1 MDR cells viability, CellTiter-Glo, 72 h. Potency, µM (series often up to 46.1 µM), hits mostly cytotoxic. hit rate 3.4% among 400,000; further: nearly all actives have a fitted effect of over 60% in size
#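 Following 72 h at 37 degrees C with compound, KB-V1 cell viability was read by CellTiter-Glo luminescence, medium being phenol-red-free DMEM plus 10% FBS; concentration-response parameters came from normalized, curve-fitted qHTS data.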
# Hits are given with their value; – = inactive; ? = inconclusive; · = no result shown; [ ] = another dose, or the depositor's remark. Only some compounds are listed: those with a hit (about 8% of all), similar ones and a draw of the others. The call rests on the fitted dose curve; in most records, active means well fitted curve in the direction sought with a large enough effect; inconclusive means small, poorly fitted or top-dose-only effect, or another doubt; inactive means no such curve, though single readings can be large; an effect the other way counts as inactive or inconclusive.
SMILES,SW480 rereplic,KB-3-1 cytotox,HT1080NT lethal,MCF10A rereplic,HT1080 IDH1KD tx,KB-V1 cytotox
O=C(NCCCNC(=O)c1ccco1)c1cccc(F)c1,–,–,–,–,–,–
COc1ccccc1Cc1c(-c2cccc(Cl)c2)nc2ccc(Br)cn12,·,–,–,·,–,–
CCOc1ccccc1NC(=O)CSC1=Nc2ccccc2C2=NC(CC(=O)NCc3ccc4c(c3)OCO4)C(=O)N12 (stereo not given),·,–,·,·,·,–
COc1ccc(-c2csc(Cc3nnc(N4CCOCC4)n3-c3ccccc3)n2)cc1,–,–,–,–,–,18µM
COc1cc(CNCCCN2CCOCC2)ccc1OCC(=O)Nc1cccc(C(F)(F)F)c1,?,–,?,?,?,–
Cc1ccc(NC(=O)c2cccs2)cc1S(=O)(=O)Nc1cccc(Cl)c1,–,–,–,?,–,–
Cc1cccn2c(=O)c(/C=C(\C#N)C(=O)NC3CCS(=O)(=O)C3)c(N3CC(C)OC(C)C3)nc12 (stereo not given),?,?,–,1.8µM,–,–
COc1ccc(C(=O)NC(C(=O)NCc2ccccc2OC)C(C)C)cc1 (stereo not given),–,–,–,0.92µM,–,–
Fc1ccc2c(c1)C1C=CCC1C(c1cc3c(cc1Br)OCO3)N2 (stereo not given),?,?,?,23µM,?,?
Cc1cc(-c2nnc(SCC(=O)N3C(C)CCCC3C)o2)no1 (stereo not given),6.5µM,–,–,?,–,–
COc1ccc(/C=N\N=C2/SC(CC(=O)O)C(=O)N2c2ccc(O)cc2)cc1 (stereo not given),–,–,–,16.4µM,–,–
O=C(Nc1ccccc1)N(CCc1nc2ccccc2[nH]1)C1CCCC1,–,–,–,–,–,16µM
Cc1ccc(NS(=O)(=O)c2cc3c(cc2Cl)NC(=O)C3)cc1C,·,–,·,·,·,–
CN(Cc1ccccc1)Cc1cc(=O)oc2ccccc12,·,–,–,·,–,9.2µM
COC(=O)CNC(c1ccccc1)c1cc(Br)ccc1NC(C)=O (stereo not given),–,–,–,–,–,–
COc1ccc(/C=C/C(=O)c2ccccc2O)cc1,0.1µM,–,–,–,–,–
Cc1nc2cc(-c3ccc(Cl)cc3)nn2c(C)c1CCC(=O)NCc1ccco1,?,?,–,–,–,–
CCN(CC)CCNC(=O)C(=O)NCC(c1cccnc1)N1CCN(c2ccccc2)CC1 (stereo not given),·,–,·,·,·,–
CC(C)CC(=O)NC1CC(=O)N(c2ccc3c(c2)OCCO3)C1 (stereo not given),·,–,·,·,·,–
Cc1[nH]n(-c2ccccc2)c(=O)c1C(C[N+](=O)[O-])c1ccc(Br)cc1 (stereo not given),?,–,–,3.3µM,–,–
Cc1cccc(C)c1OCC(O)CN1CCN(c2ccccn2)CC1 (stereo not given),–,–,–,–,–,–
CN(c1ccc(C(=O)Nc2cccc(O)c2)cc1)S(=O)(=O)c1ccccc1,–,·,–,–,–,·
Cc1ccc(NC(=O)N2CCN(Cc3nc4ccc(C)cc4o3)CC2)cc1,·,–,·,·,·,–
CCOC(=O)c1c(NC(=O)c2ccco2)sc2c1CCCCC2,–,–,–,?,–,–
Cc1cc(C)cc(NC(=S)N=Nc2c(O)n(C)c3ccc(S(=O)(=O)N4CCOCC4)cc23)c1,?,–,–,–,–,–
O=C(NC(c1ccc(Cl)cc1)c1cccnc1)C1CCN(CCOc2ccc(Cl)cc2Cl)CC1 (stereo not given),·,–,18µM,·,18µM,–

# High-throughput results from PubChem.
